# S2 tox: Viability Counterscreen for Primary qHTS for Inhibitors of ATXN expression; AID 651635, 2014; S2 cells (HEK-293 line with an ATXN2-luciferase reporter) viability, CellTiter-Fluor protease fluorescence, 24 h; Potency, µM (titrated, usually from 56.7 µM), hits mostly cytotoxic; 0.49% of 400,000 active; also: potency is read from the fitted curve at half-maximal effect; nearly all actives have a fitted effect of over 40% in size
# ATXN2 expr inh: Primary qHTS for Inhibitors of ATXN expression; 0.72% of 360,000 active; Potency, µM (highest dose often 57 µM), for inactives: top-dose activity change, negative = inhibition, usual class: inhibitors; HEK-293 ATXN2-luciferase reporter, luminescence, 24 h; also: potency is read from the fitted curve at half-maximal effect; % is scaled to controls: 0 for no effect and ±100 for the full control effect; nearly all actives have a fitted effect of over 55% in size
#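 qHTS (up to 57 uM final) was run with 24 h compound exposure of reporter cells at 37 °C. Each well was multiplexed: SteadyGlo luminescence measured ATXN2-luciferase expression after a fluorogenic Gly-Phe-AFC viability readout (25 uM final).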
# IL-1B inflam inh: qHTS for Inhibitors of Inflammasome Signaling: IL-1-beta AlphaLISA Primary Screen | THP-1 LPS/ATP IL-1B secretion, AlphaLISA, 16 h; hits give low values | activity change, % at 57.5 µM | AID 743279, 2014 | 4.7% of 360,000 active; in the data active = activity change below about -50%; inconclusive = mostly about -30% to -49%; also: % is scaled to controls: 0 for no effect and ±100 for the full control effect
#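 Secreted IL-1B measured by AlphaLISA bead assay after 16 h compound exposure of THP-1 cells; compounds (final up to 57.5 uM) added 1 h before LPS (250 ng/mL) and ATP (1.25 mM) stimulation; lower signal means less secretion.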
# TGFb inhibitor: qHTS for Inhibitors of TGF-b. HepG2 CAGA-GFP TGF-b/SMAD3 reporter, GFP fluorescence, 18 h; TGF-beta stimulated, 500 pg/mL final. 1.2% of 410,000 active. Potency, µM (highest dose often 46.1 µM), without a hit: top-dose activity, negative = inhibition, hits mostly inhibitors; also: potency is read from the fitted curve at half-maximal effect; % is scaled to controls: 0 for no effect and ±100 for the full control effect; nearly all actives have a fitted effect of over 65% in size
#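 Smad-responsive CAGA-GFP expression was quantified in HEPG2 cells exposed to compounds and 500 pg/mL final TGF-beta for 18 h at 37 degrees C; unstimulated wells defined full inhibition.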
# HepG2 viability: qHTS for Inhibitors of TGF-b: Cytotox Counterscreen; HepG2 CAGA-GFP viability, ATP luminescence, 18 h; Potency, µM (top dose mostly 46.1 µM), for inactives: at the highest dose activity change, negative = cytotoxicity, hits mostly cytotoxic; 0.76% of 410,000 active; AID 588856, 2011; also: potency is read from the fitted curve at half-maximal effect
#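 HepG2 CAGA-GFP cells (1000/well, DMEM with 1% FBS) received compound, then TGF-beta at 500 pg/mL final, and were incubated 18 hours at 37 degrees C. Viability was read by CellTiter-Glo luminescence. Media-only wells were set as complete cell-killing and DMSO as no toxicity.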
# Active calls of the source: *; i = inactive; ? = inconclusive; . = no result shown; ! = repeats disagree; [ ] = remark or other dose. Most compounds without a hit are left out; they make up all but 5.7% or so of the library. Unless noted, calls follow the shape of the dose curve; as a rule, active = well fitted curve in the direction sought with a large enough effect; inconclusive = small, poorly fitted or top-dose-only effect, or another doubt; inactive = no such curve, though single readings can be large; an effect the other way counts as inactive or inconclusive.
SMILES,S2 tox,ATXN2 expr inh,IL-1B inflam inh,TGFb inhibitor,HepG2 viability
c1ccc(C[C@H]2CN=C(Nc3ccccc3)N2CC2CCCC2)cc1,i,-9%,-70*,.,.
Cc1nc(N)sc1N=Nc1ccccc1C(F)(F)F,?,43%,-71*,0%,-21%
O=C(c1ccccc1)c1ccc(Cn2cc(CCCO)nn2)cc1,i,-1%,39,?,-9%
CC(C)(C)c1ccc(C2C3=C(CCCC3=O)NC3=C2C(=O)c2ccccc23)cc1 (stereo not drawn),?,?,21,?,-32%
COc1ccc(-c2oc3cccnc3c2C#CC2(O)CCCCC2)cc1,?,?,-56*,?,23%
Cc1ccc(C(=O)NCCc2nnc3n2CCN(C(=O)c2ccnc(Cl)c2)CC3)cc1,i,.,.,.,.
COc1ccc(/C=N/Nc2nc(N3CCCCC3)nc(N3CCCCC3)n2)cc1[N+](=O)[O-],i,-6%,-19,0%,6%
CC1CCN(c2cc(C#N)c(C#N)cc2[N+](=O)[O-])CC1,i,6%,12,-4%,-2%
COC(=O)[C@@]1(Cc2ccc(OC)cc2)[C@H]2c3cc(C(=O)N(C)C)n(Cc4ccc(OC(F)(F)F)cc4)c3C[C@H]2CN1C(=O)c1ccccc1,?,-38%,-62*,?,-17%
Clc1ccc(SCc2cn3ccsc3n2)cc1,i,29%,-2,-3%,-28%
O=C(CCCCCCCCC#CI)Oc1ccccc1,i,-13%,.,.,.
CS(=O)(=O)c1ncc(Cl)c(C(=O)Nc2c(C(=O)Nc3ccccc3)oc3ccccc23)n1,i,1%,.,19%,7%
CCN(CCCNC(=O)c1cc2cc3ccc(OC)cc3nc2s1)c1cccc(C)c1,.,-31%,.,13µM*,13µM*
CCc1ccc(NC(=O)CN(c2ccc(Cl)cc2)S(=O)(=O)c2ccsc2C(=O)OC)cc1,i,7%,.,7.1µM*,-32%
COc1cccc(CNC(=O)CCC2CCCN(C(=O)CCC(F)(F)F)C2)c1 (stereo not drawn),i,4%,-4,1%,-24%
O=c1c2c(nc3cc(-c4ccc(Br)cc4)[nH]n13)CCCC2,i,50%[11.3 µM],-61*,-6%,-28%
CCOC(=O)N1CCN(CC(=O)Nc2ccc(Oc3ccccc3)cc2)CC1,?,-5%,-64*,-10%,-18%
COc1ccccc1C(=O)N1CCN(c2nc3cc(C)c(C)cc3cc2C#N)CC1,i,?,-67*,?,-6%
CCCCCc1cc(=O)oc2c(C(CCN3CCCC3)c3cc(OC)c(OC)c(OC)c3)c(OC)cc(OC)c12 (stereo not drawn),.,?,-5,?,16µM*
COc1ccccc1Nc1c2c(nc3ccccc13)CCC2,?,?,5,18µM*,-27%
CC(=O)N1CCN(c2ccc(NC(=O)c3cc(Cl)ccc3Cl)cc2)CC1,i,16%,-63*,3%,-1%
CC(C)(C)C1CCc2oc3ccc(NS(=O)(=O)c4ccc(C(=O)O)cc4)cc3c2C1 (stereo not drawn),.,.,.,22µM*,-121%
CC[C@H](C)[C@@H]1NC(=O)[C@H]([C@@H](C)CC)NC(=O)[C@@H](CC(C)C)NC(=O)[C@H](Cc2ccccc2)NC(=O)[C@H](Cc2ccccc2)NC(=O)[C@@H]2CCCN2C(=O)[C@@H]2CCCN2C(=O)[C@H](C(C)C)NC(=O)[C@H](CC(C)C)NC1=O,28µM*,?,-15,-8%,-3%
CCCCc1ccc(NC(=O)C2CCCC2)cc1,i,48%,-67*,7%,10%
CC1CCN(S(=O)(=O)c2ccc(C(=O)Nc3sc4c(c3C(N)=O)CC(C)(C)NC4(C)C)cc2)CC1,.,.,.,0%,-57%
O=C(NNC(=O)c1cc(-c2ccccc2)nn1-c1ccccc1)c1ccccc1,?,-31%,-97*,-24%,-4%
Cc1c(/C=N/NC(N)=O)c2ccccn2c1C(=O)c1ccc(F)cc1,i,-5%,-70*,8%,1%
NC[C@H]1O[C@H](O[C@H]2[C@@H](O)[C@@H](O[C@H]3O[C@H](CO)[C@@H](O)[C@H](N)[C@@H]3O)[C@H](N)C[C@@H]2N)[C@H](N)C[C@H]1O,.,-11%,.,.,.

# Screens: PubChem BioAssay, National Center for Advancing Translational Sciences (NCATS)
